Experiment [1] in a line: qHTS assay to identify aromatase inhibitors - cell viability counter screen (AID 743084).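 Also: cells stimulated with testosterone during compound exposure; nearly all actives have a fitted effect of over 55% in size.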 The note with it: MCF-7 aro ERE viability, CellTiter-Fluor, 24 h; series mostly up to 70.3 µM. (In general: Quantitative high-throughput screening tests each substance at several concentrations.)
The target in experiment [2] is Aryl hydrocarbon receptor (Homo sapiens) (UniProt P35869). Put plainly: qHTS assay to identify small molecule that activate the aryl hydrocarbon receptor (AhR) signaling pathway (AID 743085).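 Also: HG2L7.5c1 human HepG2 liver cells with stably integrated DRE-driven firefly reporter; nearly all actives have a fitted effect of over 15% in size.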 The conditions noted are these: HepG2 AhR-luc (HG2L7.5c1), luciferase, 24 h; series mostly up to 70.3 µM. Summed up: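 AhR agonist activity is inferred from enhanced light output of a DRE-controlled firefly luciferase reporter in HepG2 cells, measured with ONE-Glo following 24 h treatment at 37C.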

Experiment [3] can be described thus: qHTS assay to identify small molecule that activate the aryl hydrocarbon receptor (AhR) signaling pathway - cell viability counter screen (AID 743086).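 Also: HepG2 liver cells carrying the AhR DRE luciferase reporter; nearly all actives have a fitted effect of over 45% in size.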 The conditions noted are these: HepG2-AhR-luc viability, CellTiter-Fluor, 24 h; series mostly up to 70.3 µM. Summed up: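 HepG2-AhR-luc (HG2L7.5c1) cells, 4000/well, treated 24 h at 37 C with compound; viability measured as CellTiter-Fluor fluorescence after 30 min in the same wells as the luciferase read.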

Experiment [4] addresses Peroxisome proliferator-activated receptor gamma (Homo sapiens) (UniProt P37231). Nature of the experiment: qHTS assay to identify small molecule agonists of the peroxisome proliferator-activated receptor gamma (PPARg) signaling pathway (AID 743094; active = well fitted activation curve with a large enough effect in the signal ratio in the repeat runs, not every such curve was filed as active; the % refers to the signal ratio). The note with it: HEK293H PPARg-UAS-bla, beta-lactamase FRET ratio, 17 h; series mostly up to 57 µM. Summed up: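 Stably transfected HEK293H cells (GeneBLAzer PPARg UAS-bla) were incubated with test substances for 17 h at 37C after a 5 h pre-incubation; beta-lactamase activity was then detected by FRET substrate fluorescence.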

For experiment [5] the target is unchanged. Nature of the experiment: qHTS assay to identify small molecule antagonists of the peroxisome proliferator-activated receptor gamma (PPARg) signaling pathway (AID 743191; calls by dose curve; also: nearly all actives have a fitted effect of over 30% in size). The conditions noted are these: HEK293H PPARg-UAS-bla, beta-lactamase ratio, antagonist, 17 h; series mostly up to 62.6 µM. Summed up:
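GeneBLAzer PPARg UAS-bla HEK293H cells, 5 h post-plating, exposed to compounds 17 h at 37C. LiveBLAzer B/G FRET substrate added for 1 h at room temperature; beta-lactamase reporter read by fluorescence intensity.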

Experiment [6] can be described thus: qHTS assay to identify small molecule antagonists of the peroxisome proliferator-activated receptor gamma (PPARg) signaling pathway - cell viability counter screen (AID 743194). Also: nearly all actives have a fitted effect of over 55% in size. The conditions noted are these: PPARg-bla HEK293H viability, CellTiter-Glo luminescence, 17 h, co-treated with 50 nM rosiglitazone; series mostly up to 62.6 µM. The essentials: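 Cytotoxicity counter screen in PPARg-bla HEK293H cells, same wells as reporter assay. Compounds plus 50 nM rosiglitazone (final) for 17 h at 37 C, then viability read by CellTiter-Glo luminescence.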

A short description of experiment [7]: qHTS assay for small molecule agonists of the antioxidant response element (ARE) signaling pathway (AID 743202; active = well fitted activation curve with a large enough effect in the signal ratio in the repeat runs, not every such curve was filed as active; the % refers to the signal ratio; also: potency is read from the fitted curve at half-maximal effect). The note with it: HepG2 ARE-bla reporter, beta-lactamase FRET, 16 h; series mostly up to 73.3 µM. Summed up:
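Agonist mode reporter screen: HepG2 cells with ARE-controlled beta-lactamase are incubated with test compounds for 16 h at 37 C, and beta-lactamase activity is measured as fluorescence of cleaved B/G FRET substrate.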

Experiment [8] is described as follows: qHTS assay for small molecule agonists of the antioxidant response element (ARE) signaling pathway - cell viability counter screen (AID 743203; calls by dose curve; also: nearly all actives have a fitted effect of over 55% in size). The note with it: ARE-bla HepG2 viability, CellTiter-Glo luminescence, 16 h; series mostly up to 73.3 µM. Summed up:
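Cells (ARE-bla HepG2, 2,000/well) receive DMSO-dissolved compounds after a 5 hrs rest. Plates incubate 16 hrs at 37C/5% CO2. CellTiter-Glo luminescence is then recorded after 30 min at room temperature.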

Experiment [9] is described as follows: qHTS assay for small molecule activators of the heat shock response signaling pathway - cell viability counter screen (AID 743209). Also: nearly all actives have a fitted effect of over 50% in size. The conditions noted are these: HSE-bla HeLa viability, CellTiter-Glo luminescence, 5 h; series mostly up to 62.6 µM. The essentials:
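Quantitative HTS format, Tox21 10K library. HeLa cells carrying an HSE-driven beta-lactamase reporter were treated 5 h at 37 C, then assessed for viability by CellTiter-Glo luminescence.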

A short description of experiment [10]: qHTS assay for small molecule activators of the heat shock response signaling pathway (AID 743210; active = well fitted activation curve with a large enough effect in the signal ratio in the repeat runs, with a control signal flat, not every such curve was filed as active; the % refers to the signal ratio;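 also: HeLa cells with beta-lactamase reporter driven by heat shock elements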). The conditions noted are these: HeLa HSE-bla reporter, beta-lactamase ratio, 5 h; series mostly up to 62.6 µM. The essentials:
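Quantitative high-throughput format using an engineered HeLa line in which heat shock response elements drive beta-lactamase; after 5 h with compound, cells received a B/G FRET substrate and fluorescence was read.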

Each structure is given as a SMILES string. Results filed as inconclusive are left out. A number with no mark means an inactive call. Calls of active or inactive are those of the source. Unless noted, calls follow the shape of the dose curve; as a rule, active = well fitted curve in the direction sought with a large enough effect in the repeat runs; inconclusive = weak or mixed curves; inactive = no such curve, though single readings can be large; an effect the other way counts as inactive or inconclusive.

Peroxisome proliferator-activated receptor gamma (Homo sapiens), sequence (P37231 whole entry, looked up): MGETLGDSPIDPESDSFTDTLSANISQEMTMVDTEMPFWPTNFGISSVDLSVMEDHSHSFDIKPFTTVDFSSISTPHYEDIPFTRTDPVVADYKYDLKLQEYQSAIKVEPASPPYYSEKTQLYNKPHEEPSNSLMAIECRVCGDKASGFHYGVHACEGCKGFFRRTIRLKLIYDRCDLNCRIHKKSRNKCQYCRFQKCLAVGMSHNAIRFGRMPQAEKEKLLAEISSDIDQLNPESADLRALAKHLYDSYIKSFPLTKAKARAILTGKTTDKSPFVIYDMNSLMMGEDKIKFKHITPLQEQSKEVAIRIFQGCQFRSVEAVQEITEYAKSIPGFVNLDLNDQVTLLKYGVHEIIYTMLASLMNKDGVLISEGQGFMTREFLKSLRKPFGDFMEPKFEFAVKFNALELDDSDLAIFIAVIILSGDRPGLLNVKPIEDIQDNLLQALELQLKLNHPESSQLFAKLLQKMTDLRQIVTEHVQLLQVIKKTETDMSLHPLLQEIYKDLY
Aryl hydrocarbon receptor (Homo sapiens), sequence (P35869 whole entry, looked up): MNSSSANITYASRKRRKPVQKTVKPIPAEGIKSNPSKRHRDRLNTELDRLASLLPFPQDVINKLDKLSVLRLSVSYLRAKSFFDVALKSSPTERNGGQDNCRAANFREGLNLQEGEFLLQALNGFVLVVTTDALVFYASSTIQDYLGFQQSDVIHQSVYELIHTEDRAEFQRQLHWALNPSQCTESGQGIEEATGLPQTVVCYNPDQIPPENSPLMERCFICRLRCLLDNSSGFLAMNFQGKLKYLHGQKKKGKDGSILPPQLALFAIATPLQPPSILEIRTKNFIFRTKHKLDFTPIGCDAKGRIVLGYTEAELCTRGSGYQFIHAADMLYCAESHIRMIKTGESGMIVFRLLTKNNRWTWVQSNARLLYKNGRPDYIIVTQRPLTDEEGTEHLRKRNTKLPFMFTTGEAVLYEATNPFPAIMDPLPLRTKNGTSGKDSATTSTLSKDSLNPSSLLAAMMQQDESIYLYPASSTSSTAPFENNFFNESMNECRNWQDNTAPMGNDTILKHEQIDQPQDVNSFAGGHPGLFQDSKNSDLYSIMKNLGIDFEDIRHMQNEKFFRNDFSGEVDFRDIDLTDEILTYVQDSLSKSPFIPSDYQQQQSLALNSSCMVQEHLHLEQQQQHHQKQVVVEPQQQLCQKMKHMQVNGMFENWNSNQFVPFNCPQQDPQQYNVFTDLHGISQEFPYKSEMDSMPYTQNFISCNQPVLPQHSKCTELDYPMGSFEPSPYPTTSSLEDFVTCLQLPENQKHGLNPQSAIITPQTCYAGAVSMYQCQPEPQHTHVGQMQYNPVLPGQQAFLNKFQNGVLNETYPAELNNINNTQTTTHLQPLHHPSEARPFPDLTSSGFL

For the compound `C=C(C)C(=O)OCCOc1ccccc1`, the Potency entry in [1], in [2], in experiment [3], in experiment [4], in experiment [5] and in experiment [6] was “inactive” each time. In addition, the Potency result in [7], in experiment [8] and in experiment [9] was “inactive” each time.

Turning to `Cc1ccc(C)o1`, the Potency result in [1], in [2], in experiment [3], in experiment [4], in [5] and in [6] was “inactive” throughout. Besides, the Potency entry in experiment [7], in experiment [8] and in experiment [9] was “inactive” each time. In [10], the outcome was inactive.

As to `CCN(CC)C(C)=O`, the Potency entry in experiment [1], in [2], in experiment [3], in experiment [4], in experiment [5] and in experiment [6] was “inactive” each time. Besides, the Potency entry in experiment [7], in [8] and in experiment [9] was “inactive” throughout. In addition, the result in experiment [10] was inactive.

For `CC(=O)SCc1ccco1`, the Potency result in experiment [1], in [2], in experiment [3], in experiment [4], in experiment [5] and in experiment [6] was “inactive” throughout. Further, the Potency entry in [9] is “inactive”.

On to `CC(C)c1ccccc1C(C)C`, for which the Potency entry in [1], in experiment [2], in experiment [3], in experiment [4], in [5] and in experiment [6] was “inactive” in each case. The Potency result in [7] and in experiment [9] was “inactive” each time.

For the compound `CC(C)(C)c1ccc(S)cc1`, the Potency result in experiment [1], in experiment [2], in experiment [3], in [4], in experiment [5] and in [6] was “inactive” in each case. In addition, the Potency entry in [8] and in [9] was “inactive” throughout.

As for `O=c1[nH]cnc2ccccc12`, the Potency entry in experiment [1], in [2], in experiment [3], in [4], in experiment [5] and in experiment [6] was “inactive” in each case. The Potency entry in [7], in experiment [8] and in [9] was “inactive” each time. The outcome in experiment [10] was inactive.

Regarding `SC1CCCC1`, the Potency result in [1], in experiment [2], in [3], in experiment [4], in experiment [5] and in experiment [6] was “inactive” each time. For the same compound, the Potency entry in experiment [7], in experiment [8] and in experiment [9] was “inactive” each time. Besides, the outcome in [10] was inactive.

`Cc1ccc(O)c([C@H](CCN(C(C)C)C(C)C)c2ccccc2)c1`: the Potency result in experiment [1], in [2], in experiment [3], in experiment [4], in experiment [5] and in [6] was “inactive” in each case. The Potency result in [8] and in experiment [9] was “inactive” in each case. In [10], the result was inactive.

In the case of `CCCC(=O)OCC`, the Potency result in experiment [1], in [2], in experiment [3], in experiment [4], in experiment [5] and in [6] was “inactive” each time. Also, the Potency entry in experiment [8] and in experiment [9] was “inactive” throughout. In [10], the result was inactive.

For `CCN1CCC[C@H]1CNC(=O)c1c(OC)ccc(Br)c1OC`, the Potency entry in [1], in experiment [2], in [3], in [4], in [5] and in experiment [6] was “inactive” each time. In addition, the Potency entry in [7], in experiment [8] and in [9] was “inactive” each time. Further, the outcome in [10] was inactive.

For `CC(C)(C)C1CCCCC1O` (centres undefined), the Potency result in experiment [1], in experiment [2], in experiment [3], in experiment [4], in experiment [5] and in experiment [6] was “inactive” in each case. Besides, the Potency entry in [7], in experiment [8] and in experiment [9] was “inactive” each time. The outcome in experiment [10] was inactive.

Take `CC(=O)c1c(C)c([N+](=O)[O-])c(C(C)(C)C)c([N+](=O)[O-])c1C`: the Potency result in experiment [1], in [2], in experiment [3], in experiment [4], in [5] and in [6] was “inactive” each time. For the same compound, the Potency entry in experiment [7], in experiment [8] and in experiment [9] was “inactive” throughout. The outcome in experiment [10] was inactive.

`CCOc1nc2cccc(C(=O)O)c2n1Cc1ccc(-c2ccccc2-c2nn[nH]n2)cc1`: the Potency entry in experiment [1], in experiment [2], in experiment [3], in experiment [4], in [5] and in experiment [6] was “inactive” throughout. Moreover, the Potency result in experiment [9] is “inactive”. The outcome in experiment [10] was inactive.

`Cc1occc1S`: the Potency entry in [1], in experiment [2], in [3], in experiment [4], in experiment [5] and in experiment [6] was “inactive” in each case. Besides, the Potency entry in [9] was “inactive”.

As for `c1ccc(CNCc2ccccc2)cc1`, the Potency result in [1], in [2], in experiment [3], in experiment [4], in [6] and in experiment [7] was “inactive” each time. Also, the Potency entry in experiment [8] and in experiment [9] was “inactive” throughout. Also, in experiment [10], the result was inactive.

With `CCCCCCCCC(CO)CCCCCC` (centres undefined), the Potency result in experiment [1], in experiment [2], in experiment [3], in [4], in experiment [6] and in experiment [7] was “inactive” throughout. Also, the Potency result in experiment [8] and in [9] was “inactive” each time. Further, the outcome in [10] was inactive.

As for `CN(C(=O)CCCOc1ccc2[nH]c(=O)ccc2c1)C1CCCCC1`, the Potency entry in [1], in experiment [2], in experiment [3], in [4], in [6] and in experiment [7] was “inactive” throughout. For the same compound, the Potency entry in experiment [8] and in [9] was “inactive” each time. In addition, the outcome in experiment [10] was inactive.

For the compound `O=C(Cl)c1c(Cl)cccc1Cl`, the Potency result in experiment [1], in [2], in experiment [3], in experiment [4], in [6] and in [7] was “inactive” in each case. The Potency result in experiment [8] and in [9] was “inactive” each time. Moreover, in [10], the outcome was inactive.

Regarding `O=C1CCCCCO1`, the Potency entry in experiment [1], in experiment [2], in experiment [3], in experiment [4], in experiment [6] and in [7] was “inactive” in each case. Besides, the Potency entry in [8] and in experiment [9] was “inactive” throughout. In addition, in [10], the result was inactive.

Turning to `Cn1c(NCCN(CCO)CCCc2ccc([N+](=O)[O-])cc2)cc(=O)n(C)c1=O`, the Potency result in experiment [1], in [2], in experiment [3], in [4], in experiment [6] and in [7] was “inactive” throughout. Moreover, the Potency entry in [9] was “inactive”.

In the case of `S=C(S)NCCNC(=S)S`, the Potency result in [1], in experiment [2], in experiment [3], in [4], in [6] and in [8] was “inactive” in each case. The Potency entry in experiment [9] is “inactive”. The Potency in [7] is 60 µM (active). Moreover, in experiment [10], the outcome was inactive.

On to `Cn1c(=O)c2c(ncn2CC(O)CO)n(C)c1=O` (centres undefined), for which the Potency result in [1], in [2], in [3], in experiment [4], in experiment [6] and in [7] was “inactive” in each case. The Potency result in experiment [9] was “inactive”. In addition, the outcome in [10] was inactive.

The record behind these values is PubChem BioAssay (Tox21).
